Test results taken from PubChem BioAssay (Tox21).
Records with an inconclusive call do not appear. Unmarked numbers belong to inactive results. Calls of active or inactive are those of the source. Calls come from the whole dose curve; as a rule, active = well fitted inhibition curve with a large enough effect in the repeat runs; inconclusive = weak or mixed curves; inactive = no such curve, though single readings can be large or run the other way.

These compounds were tested against Cytochrome P450 3A4 (Homo sapiens) (UniProt P08684) (assay: Cytochrome P450 Family 3 Subfamily A Member 4 (CYP3A4) small molecule antagonists: luciferase reporter qHTS assay (AID 1671201; note: nearly all actives have a fitted effect of over 50% in size)). Conditions: P450-Glo CYP3A4 enzyme, luciferin luminescence, 1 h; series mostly up to 115 µM; activity change, negative = inhibition: at the top concentration.
How it was run: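 qHTS, 1536-well. CYP3A4 + proluciferin substrate, cpd 10 min RT → NADPH regen 1 h RT → detection reagent 20 min → luminescence (RLU). Ketoconazole positive control.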
% is set by controls: 0 for no effect and ±100 for the full control effect; potency is the fitted concentration of half-maximal effect.

Sequence of Cytochrome P450 3A4 (Homo sapiens) (P08684 whole entry, looked up): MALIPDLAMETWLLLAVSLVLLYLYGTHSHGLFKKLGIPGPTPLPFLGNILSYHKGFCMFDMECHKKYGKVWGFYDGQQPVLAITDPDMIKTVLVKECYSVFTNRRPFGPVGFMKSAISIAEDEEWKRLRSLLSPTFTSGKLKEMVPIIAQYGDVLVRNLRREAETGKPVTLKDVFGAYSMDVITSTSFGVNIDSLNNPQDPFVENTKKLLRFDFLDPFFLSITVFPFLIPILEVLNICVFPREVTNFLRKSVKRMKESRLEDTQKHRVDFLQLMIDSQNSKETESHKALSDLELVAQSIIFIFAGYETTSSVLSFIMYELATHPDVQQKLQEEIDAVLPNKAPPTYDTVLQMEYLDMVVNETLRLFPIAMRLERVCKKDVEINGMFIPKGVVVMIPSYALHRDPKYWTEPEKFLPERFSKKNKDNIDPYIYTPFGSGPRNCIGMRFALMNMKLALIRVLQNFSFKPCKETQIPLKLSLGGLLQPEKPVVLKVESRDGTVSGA

Structure (SMILES) | activity change, negative = inhibition | Potency
CC(=O)OC(C)OC(C)=O | -11.1% | –
CCC1(C)NC(=O)NC1=O (stereo not drawn) | 8.84% | –
O=C1CCCCCCCCCCC(=O)OCCO1 | – | 31.7 µM (active)
CO[C@@]1(NC(=O)CSCC#N)C(=O)N2C(C(=O)O)=C(CSc3nnnn3C)CS[C@@H]21 | -16.1% [at 52.9 µM] | –
CC(C)=CCCC(C)CCOC=O (stereo not drawn) | – | 35.6 µM (active)
OCCN(CCO)c1ccccc1 | -9.7% | –
C[C@]12C(=O)OC(=O)[C@H]1[C@H]1C=C[C@@H]2C1 | 11.7% | –
CCCOc1ccc2c(c1)CC[C@@H]1[C@@H]2CC[C@]2(C)C(OC)CC[C@@H]12 (stereo partly drawn) | 32.9% [at 52.9 µM] | –
c1ccc(CN(CC2=NCCN2)c2ccccc2)cc1 | -11.9% [at 52.9 µM] | –
CCCS(=O)c1ccc2nc(NC(=O)OC)[nH]c2c1 (stereo not drawn) | -12.8% [at 52.9 µM] | –
CCCC(CCC)(C(=O)OCC)C(=O)OCC | 7.29% [at 52.9 µM] | –
CN(C)CCOc1ccccc1Cc1ccccc1 | 5.59% [at 52.9 µM] | –
CCCNC(C)C(=O)Nc1c(C)csc1C(=O)OC (stereo not drawn) | -13.9% [at 52.9 µM] | –
C=CCc1cc(OC)c(O)c(C(=O)NCCO)c1 | 11.2% [at 52.9 µM] | –
CCCCNc1ccc(C(=O)OCCN(CC)CC)cc1 | 12.1% [at 52.9 µM] | –
CC/C=C\CCOC(=O)CCCCC | 2.79% | –
C[C@@H](N)C(=O)O | 7.61% [at 52.9 µM] | –
CCOC(=O)C(Br)c1ccccc1 (stereo not drawn) | 4.7% | –
